Measured values published in the supplement of paper PMC7556523.
Values without a mark were called inactive.

Key:
[1] = system: Sporothrix brasiliensis CBS 133006; assay: growth inhibition relative to untreated control; higher = more growth inhibition (more antifungal activity), active = 80 or more; extreme values may be limits of the assay; conditions: 1 µM; 48 h
Procedure, shortened: (§1)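 Yeast-form cells of the reference isolates (grown 7 days in brain heart infusion broth with 2% glucose at 36°C) were exposed at 1 x 10^5 CFU/ml to library compounds at a final 1 μM for 48 h at 35°C in 5% CO2. Growth was checked by visual inspection under an inverted light microscope and quantified by spectrophotometric readings. The value is percent growth inhibition relative to untreated control. Runs were in quadruplicate.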

[2] = system: Sporothrix schenckii ATCC 32286; assay: as above; conditions: 1 µM; 48 h
Procedure, shortened: as §1

SMILES	growth inhibition [1]	growth inhibition [2] [%]
Cc1cc(C)n2nc(C(=O)Nc3cc(C(F)(F)F)ccc3N3CCOCC3)nc2n1	0.25%	12.5
Cc1ccc2c(c1C)NC(=O)C21NN=C(c2ccccc2)S1 (stereo unspecified)	7.25%	4.5
COC(=O)c1c(NC(=O)c2cc3ccccc3oc2=O)sc2c1CCN(Cc1ccccc1)C2	8.75%	15
N=C(N)c1ccc(OCCCCCOc2ccc(C(=N)N)cc2)cc1	93.5% (active)	72
O=C(Nc1nnc(S)s1)c1cc(Br)ccc1Cl	6.75%	4
CS(=O)(=O)N1CCC(Cn2nc(Cc3cccc4ccccc34)c3c(N)ncnc32)CC1	11.2%	22
CCCn1nnc(NC(=O)COc2ccc(C3CCCCC3)cc2)n1	13.2%	0.5
CC(C)(C)OC(=O)N1CCC(Cn2nc(-c3cnc4ccccc4c3)c3c(N)ncnc32)CC1	21.2%	4.5
CC(=O)NC[C@H]1CN(c2ccc(N3CCSCC3)c(F)c2)C(=O)O1	5.5%	0
O=C(Nc1ccnc(-c2cccnc2)n1)c1cc(C(F)(F)F)cc(C(F)(F)F)c1	2.5%	0
COc1cccc(-c2nc3c(N4CCCC4)cccc3n2CC2CCCN2)n1 (stereo unspecified)	0%	9.5
CC(Oc1ccccc1)C(=O)Nc1nc(-c2ccccn2)cs1 (stereo unspecified)	18%	0
CC(C)C(NC(=O)Cc1cccc2ccccc12)C(=O)Nc1cccc(C#N)c1 (stereo unspecified)	4%	9.25
CN1CCC(c2cc(-c3ccncc3)c(-c3ccc(F)cc3)[nH]2)CC1	9%	10
O=C(Cn1ccnc1[N+](=O)[O-])NCc1ccccc1	13.8%	4
Cc1ccc2nc(Cl)c(CNCc3cccs3)cc2c1	0%	2.25
COc1ccc(-c2cnc3cnc(-c4cccc(OC(C)C)c4)cn23)cc1	10.2%	12
CCCCN(CCCC)c1c(C#N)cc(S(=O)(=O)Nc2ccccc2)cc1C#N	9.25%	23.8
C[C@]1(COc2ccc(N3CCC(Oc4ccc(OC(F)(F)F)cc4)CC3)cc2)Cn2cc([N+](=O)[O-])nc2O1	7.25%	4.5
OCc1ccc(-c2cncc(Nc3cccc(Cl)c3)c2)cc1	25.5%	6.75
Clc1cccc(CO[C@H]2CCc3ccccc3[C@@H]2n2ccnn2)c1	15.8%	3
CC(C(=O)N1CCCC1)N1CCN(S(=O)(=O)c2ccc(C(C)(C)C)cc2)CC1 (stereo unspecified)	37.5%	7
Cc1ccc(-c2nc(CN(Cc3ccccn3)C(C)C)cs2)o1	24%	1.75
O=C(OCc1ccccc1)N1CCC(c2cc(-c3ccncc3)c(-c3ccc(F)cc3)[nH]2)CC1	5.25%	13.2
Cc1ccc(NC(=O)CC2COc3ccccc3O2)cc1Cl (stereo unspecified)	10%	0
CC1CS(=O)(=O)CCN1/N=C/c1ccc([N+](=O)[O-])o1 (stereo unspecified)	6%	7
CCOc1ccccc1NC(C)C(=O)Nc1cc(C(F)(F)F)ccc1N1CCOCC1 (stereo unspecified)	27.8%	0
NCCCC(N)(C(=O)O)C(F)F (stereo unspecified)	13.5%	17.2
